Rows were chosen to be rich in hits. Some 2.8% of all compounds tested hit in one or more screens of this group.
Shn3 3UTR inh: inhibitors of Schnurri-3 3'UTR reporter in osteoblasts | Clone20 osteoblast Shn3 3'UTR firefly luciferase, 24 h | inhibition, % at 12.5 µM | 360,000 tested, 0.52% active | AID 588674;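 active = mean inhibition of at least 75% with every replicate also reaching 75%; inconclusive = mean inhibition at least 75% but some replicate below; inactive = mean inhibition below 75%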;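 also: 0% = median of neutral control wells and 100% = pilot-screen positive control compound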
Env fusion inh: HIV envelope-mediated fusion inhibition; HeLa-JRFL Env/CEM21 cell fusion, luciferase; 360,000 tested, 1.1% active; inhibition, % at 12.3 µM;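 active = mean replicate inhibition score of at least 50 and every replicate individually at or above 50; inconclusive = only one of the two criteria met; inactive = mean below 50 and not all replicates reaching 50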;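 also: 0% = plate neutral controls and 100% = maraviroc near 300 nM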
NSD2 HMT inh: blocks human histone methyltransferase NSD2; O96028; NSD2 peptide methylation, AlphaScreen, 120 min; inhibition, % at 12.5 µM; 310,000 tested, 0.54% active; in the data active = inhibition above about 50%
PAX8 inh HTS: PAX8 transcriptional activity inhibition. 360,000 tested, 1.2% active. inhibition, % at 12.6 µM. RMG-I TPO-luciferase reporter, SteadyGlo, 24 h;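 active = mean replicate inhibition at least 60% with every replicate also reaching 60%; inconclusive = only one of the two criteria is met; inactive = mean below 60% and not all replicates reaching 60%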;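 also: luciferase light reporting Pax8 driven TPO promoter activity; plate controls were median of neutral control wells for no effect and mitoxantrone controls for full effect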
Glyco luc inh: N-linked glycosylation inhibition. D54 ERlucT glycosylation luciferase reporter, 24 h; percent of 100 nM tunicamycin response. reporter increase, % at 12.5 µM. 360,000 tested, 0.23% active. AID 588692;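 active = mean luciferase reporter signal, scaled so untreated is 0 and the glycosylation-blocking control 100, at or above a set limit in every replicate; inconclusive = mean reaches the limit but not every replicate does; inactive = mean below the limit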;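 also: luciferase carries N-glycosylation sites so blocking glycosylation raises the light; 0% = median of neutral control wells and 100% = median of 100 nM tunicamycin wells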
LMP1 NFkB inh: Epstein-Barr LMP1 NF-kappaB reporter inhibition. LMP1-induced NF-kappaB luciferase reporter cells, luminescence. AID 504558. 350,000 tested, 0.69% active. inhibition, % at 12.5 µM; in the data active = inhibition above about 41%; inconclusive = no clear call, values can overlap the other calls;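 also: 0% = neutral control wells and 100% = reference inhibitor control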
Numbers without * were called inactive; ? = inconclusive; · = no result shown; [ ] = remark or other dose.

SMILES	Shn3 3UTR inh	Env fusion inh	NSD2 HMT inh	PAX8 inh HTS	Glyco luc inh	LMP1 NFkB inh
COc1ccc(CN(C)C[C@H]2OCCCC[C@@H](C)Oc3ccc(N(C)C)cc3C(=O)N([C@@H](C)CO)C[C@@H]2C)cc1	·	-93[16.7 µM]	·	16	·	·
COc1ccccc1NC(=O)N[C@H]1CC[C@H](CC(=O)N[C@H](C)c2ccccc2)O[C@@H]1CO	·	-24[16.7 µM]	·	6	·	·
C=CC[C@H](CC(=O)N(CCO)Cc1ccccc1)C(=O)NC[C@H](OC(=O)[C@@H](CC=C)Cc1ccc(F)cc1)c1ccccc1	89*	68*	·	55	-2	4
Cc1ccc(S(=O)(=O)N(C)C[C@H]2Oc3ccc(NC(=O)Nc4cccc5ccccc45)cc3C(=O)N([C@H](C)CO)C[C@@H]2C)cc1	·	66*[16.7 µM]	·	10	·	·
CCOC(=O)C1=CC[C@@H](c2cccc(Br)c2)N(S(=O)(=O)c2ccc(F)cc2)[C@H]1c1cccc(Cl)c1	·	60*	-2	14	·	·
Cc1nc2sc(-c3ccccc3)cc2c(=O)n1-n1cccc1	-32	·	-2	·	-6	-58
C/C(=N/NC(=O)c1ccc2nc[nH]c2c1)c1cccs1	-14	-12	·	-86	-1	52*
O=C(Nc1cccc(C2=NCCN2)c1)Nc1cccc(C2=NCCN2)c1	-11	12	·	99*	7	0
COc1ccc(C(C(=O)NC2CCCCC2)N(C(=O)CCl)c2ccc(Cl)cc2)cc1 (stereo not given)	94*	·	-3	·	7	17
O=C1c2ccccc2-c2onc3ccc(Oc4ccccc4)c1c23	90*	-359	3	·	-8	53*
CC(C)CCC(CCNCc1ccccn1)c1ccc2c(c1)OCO2 (stereo not given)	7	9	5	5	0	4
C[C@H]1CN([C@@H](C)CO)C(=O)c2cccc(NC(=O)c3ccncc3)c2O[C@@H]1CN(C)C(=O)Nc1ccccc1	·	·	·	-9	·	·
Cc1c(C#N)c(NC(=O)CCl)n(Cc2ccccc2)c1C	95*	-30	-3	24	2	-40
C[C@@H]1CN([C@@H](C)CO)C(=O)c2cc(NC(=O)Nc3ccc(F)cc3)ccc2O[C@@H](C)CCCCO[C@@H]1CN(C)S(=O)(=O)c1cn(C)cn1	·	-3[16.7 µM]	·	-4	·	·
COCC(=O)Nc1ccc2c(c1)C(=O)N(C)C[C@H](OC)[C@@H](C)CN(Cc1ccccn1)[C@H](C)CO2	·	-10[16.7 µM]	·	·	·	·
CCc1cc(C(=O)Nc2ccc(OC)nc2)sc1C	-57	-37	-5	-69	-1	-7
Cn1c(CS(=O)Cc2c(Cl)cccc2Cl)nnc1SCc1ccc(Cl)cc1 (stereo not given)	-1	62*	-1	·	-3	-2
CO[C@@H]1CN(C)C(=O)c2ccc(NC(=O)C3CCOCC3)cc2OC[C@@H](C)N(C(C)=O)C[C@@H]1C	·	·	·	-6	·	·
COC/C=C/C1=CC2=CC(=O)C(C)(OC(=O)c3cnc4ccccc4n3)C(=O)C2=CN1Cc1ccccc1 (stereo not given)	-19	-19	·	80*	9	-7
COc1ccc(NC(=O)Cn2nnc(-c3ccccc3NS(=O)(=O)c3ccccc3)n2)cc1	87*	·	-3	·	-5	-5
COc1ccccc1-c1ccc2c(c1)O[C@H](CN(C)C(C)=O)[C@@H](C)CN([C@@H](C)CO)S2(=O)=O	·	8[16.7 µM]	·	·	·	·
CC(=O)Nc1ccc(CNc2ncnc3ccc(-c4c(C)noc4C)cc23)cc1	0	24	·	-178	50*	20
CC(OC(=O)c1ccc2c(c1)NC(=O)CS2)C(=O)c1ccc(F)cc1 (stereo not given)	-7	59*	0	21	-1	-1
C[C@@H]1CCCCO[C@H](CN(C)Cc2ccc3c(c2)OCO3)[C@H](C)CN([C@@H](C)CO)C(=O)c2cc(NC(=O)Nc3ccc(C(F)(F)F)cc3)ccc2O1	·	15[16.7 µM]	·	63*	·	·
O=C(CC1CC1)N[C@H]1C[C@@H]2O[C@H](CO)CC[C@@H]2O[C@@H]1CCc1ccc(C#Cc2ccccc2)cc1	·	·	·	-34	·	·
SMILES	Shn3 3UTR inh	Env fusion inh	NSD2 HMT inh	PAX8 inh HTS	Glyco luc inh	LMP1 NFkB inh
Cn1nc(C(F)(F)F)c(/C=N/OC(=O)c2ccccc2Cl)c1SCc1ccc(Cl)cc1	9	-32	-1	·	61*	-2
C[C@@H]1CCCCO[C@@H](CN(C)Cc2ccc(Cl)c(Cl)c2)[C@@H](C)CN([C@@H](C)CO)C(=O)c2cc(NS(=O)(=O)c3ccccc3)ccc2O1	·	38[16.7 µM]	·	68*	·	·
COc1ccc(S(=O)(=O)Nc2ccc3c(c2)C(=O)N([C@H](C)CO)C[C@@H](C)[C@H](CN(C)S(=O)(=O)c2ccccc2)OCCCC[C@H](C)O3)cc1	·	·	·	51	·	·
CCn1c2ccccc2c2cc(/C=N/NC(=O)c3cc(O)cc(O)c3)ccc21	-5	-26	9	-3	2	66*
COc1ccc(C(=O)NCCN2CCOCC2)cc1[N+](=O)[O-]	20	4	-3	-16	1	80*
CCOc1ccccc1CNC(=O)Cn1ccc2cc(S(=O)(=O)N3CCCCCC3)ccc21	43	27	-5	32	-4	-5
O=C(O)c1cccnc1	-10	·	·	5	-1	85*
Cc1ccccc1-c1ccc([C@@H]2[C@@H](CO)N3C(=O)CN(C(=O)Cc4ccccn4)C[C@@H]23)cc1	·	·	·	18	·	·
CN(C)C(=O)C[C@@H]1C[C@H]2c3cc(NS(=O)(=O)c4ccc(F)cc4)ccc3O[C@H]2[C@H](CO)O1	·	90*[16.7 µM]	·	2	·	·
CCc1cccc2c(C(=O)CN3C(=O)NC4(CCCCCC4)C3=O)c[nH]c12	48	·	-1	82*	8	-136
C[C@H](CO)N1C[C@H](C)[C@H](CN(C)Cc2ccc(C(F)(F)F)cc2)OCc2cnnn2CCCC1=O	·	5[16.7 µM]	·	·	·	·
CCNC(=O)C[C@@H]1CC[C@H]2[C@@H](COC[C@H](O)CN2C(=O)Nc2ccc3c(c2)OCO3)O1	·	·	·	-1	·	·
CCCCCCNC(=O)O[C@H]1Cn2c(=O)n(CCCCCC)c(=O)n2[C@@H]2CN(S(=O)(=O)c3ccc(C)cc3)C[C@]12O	10	8	·	34	-6	-8
CCCC#Cc1cnc2c(c1)C(=O)N([C@@H](C)CO)C[C@H](C)[C@H](CN(C)C(=O)Nc1ccccc1F)O2	·	5[16.7 µM]	·	·	·	·
C[C@H](CO)N1C[C@H](C)[C@@H](CN(C)Cc2ccccc2)OCCCC[C@H](C)Oc2ccc(NS(=O)(=O)c3ccc(F)cc3)cc2C1=O	·	7[16.7 µM]	·	-18	·	·
COC(=O)[C@@]1(Cc2ccc(F)cc2)[C@H]2c3cc(C(=O)N4CCCC4)n(CCCNc4ncc(C(F)(F)F)cc4Cl)c3C[C@H]2CN1C(=O)c1ccccc1	-103	·	·	·	-4	45*
C[C@H]1CCC/C=C/[C@@H]2C[C@H](O)C[C@H]2[C@H](O)[C@H](S(=O)c2ccc(O)cc2)CC(=O)O1 (stereo not given in full)	87*	48	·	111*	0	-60
CCN1CCN(Cc2ccc(NC(=O)c3cc(NC(=O)c4cc(-c5ccc(OC)cc5)n[nH]4)cc(OC)c3)cc2C(F)(F)F)CC1	9	12	·	?	-7	-2
C[C@H]1CCCCO[C@@H](CN(C)Cc2ccc(C(F)(F)F)cc2)[C@@H](C)CN([C@@H](C)CO)C(=O)c2cc(NS(=O)(=O)c3cccs3)ccc2O1	·	14[16.7 µM]	·	96*	·	·
C=C[C@@H]1c2ccccc2N(S(=O)(=O)c2ccc(C)cc2)[C@H](c2ccc(C(F)(F)F)cc2)C1(C#N)C#N	51	56*	·	15	-10	-10
C[C@H](CO)N1C[C@H](C)[C@@H](CN(C)C(=O)Nc2cc(F)ccc2F)Oc2cc(-c3cccc(F)c3)ccc2S1(=O)=O	·	-36[16.7 µM]	·	·	·	·
N#Cc1c(-c2ccccc2)nc(SCC(=O)NC2CCCCC2)[nH]c1=O	-2	24	3	6	1	0
COc1ccc2cc3c(N)nn(C(=O)c4cccc([N+](=O)[O-])c4)c3nc2c1	-21	33	0	-5	-9	46*

Screening data: PubChem BioAssay, Broad Institute
